From PubChem BioAssay
DAX1 inh-1 – inhibitors of DAX1 repression of SF-1 activated StAR promoter. inhibition, % at 6.8 µM. HEK293T StAR-luciferase reporter, SF-1/DAX-1 repression relief. 370,000 compounds, 1.1% hits. AID 652010;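 active means inhibition above the mean over all tested compounds plus 3 SD, cut at about 3.6% in these data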;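 further: 0% = DAX-1 cells with DMSO and 100% = cells lacking DAX-1 with DMSO; higher inhibition means more luminescence from relief of DAX-1 repression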
hcDAF12 agonist – H. contortus DAF-12 activation, primary screen | activation, % at 6.8 µM | AID 652067 | HEK293 hcDAF-12 lit1-tk-luc reporter, luminescence; 0% DMSO, 100% Δ7-dafachronic acid | 370,000 compounds, 1.4% hits;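 active means activation above the mean of all tested compounds plus 3 SD, cut at about 5.5% in these data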;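 further: 100% = response to 3 µM Δ7-dafachronic acid high control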
ssDAF12 agonist – activators of S. stercoralis DAF-12 nuclear receptor; activation, % at 6.8 µM; 370,000 compounds, 1% hits; HEK293 ssDAF-12/GRIP1 lit1-tk-luc reporter, luminescence; % of 3 µM dafachronic acid response; AID 652126;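 active means activation above the mean over all tested compounds plus 3 SD, cut at about 0.9% in these data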;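 further: 0% = DMSO-only wells and 100% = 3 µM delta7-dafachronic acid wells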
Wee1 stabilizer – blocks degradation of human Wee1 kinase | AID 1321 | reporter increase, % at 5 µM | 220,000 compounds, 1.2% hits | HeLa Luc-Wee1K328M stability, luciferase luminescence; 100% = proteasome inhibitor MG132 effect | P30291;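 active means activation above the mean of all tested compounds plus 3 SD, set per screening run, cut at about 8.8% in these data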;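 further: cells exposed to compound for 20 h before luminescence read; 0% = DMSO alone and 100% = MG132 at 30 µM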
DAX1 inh-2 – inhibitors of human orphan nuclear receptor DAX1 (NR0B1). P51843. 340,000 compounds, 0.99% hits. HEK293 Gal4-DAX1 luciferase reporter, luminescence. inhibition, % at 6.75 µM;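 active means inhibition above the mean over all tested compounds plus 3 SD, cut at about 4.2% in these data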;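 further: 0% = DAX1-transfected cells with DMSO and 100% = empty-vector control cells with DMSO; inhibition shows as a rise in luminescence from relieved DAX1 repression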
Target sequence (P51843 207-470 limits assumed): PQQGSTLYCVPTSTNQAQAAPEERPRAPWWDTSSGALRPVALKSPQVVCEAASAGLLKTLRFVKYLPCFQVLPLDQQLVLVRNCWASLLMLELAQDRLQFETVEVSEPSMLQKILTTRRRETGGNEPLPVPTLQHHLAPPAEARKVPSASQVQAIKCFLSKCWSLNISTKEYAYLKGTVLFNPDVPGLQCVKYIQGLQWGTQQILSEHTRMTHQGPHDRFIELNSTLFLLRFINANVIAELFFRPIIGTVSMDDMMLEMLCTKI
hgDAF-12 ag – hgDAF-12 agonism, primary luciferase screen; activation, % at 6.8 µM; 370,000 compounds, 1.8% hits; HEK293 GAL4-hgDAF12 UAS-luciferase reporter, agonist luminescence; normalized to butyrate control;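 active means activation above a cutoff set at the mean of all screened compounds plus 3 SD, cut at about 10% in these data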;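 further: 0% = DMSO wells and 100% = sodium butyrate wells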
The depositor's hits bear a star. Only some compounds are listed: those with a hit (about 4.6% of all), similar ones and a draw of the others.

For CCN(C)C1CN(Cc2cn(Cc3ccc(C(F)(F)F)cc3)nn2)S(=O)(=O)C1 (centres undefined) the results were DAX1 inh-1 4.1*, hcDAF12 agonist 0.7, ssDAF12 agonist -0.6 and hgDAF-12 ag -1.9.
`CCN1C(=O)[C@H]2[C@H]3CN=C(SCc4ccc(C)cc4)N3[C@@](CC)(C(=O)OC)[C@H]2C1=O` gave DAX1 inh-1 1.2, hcDAF12 agonist -0.6, ssDAF12 agonist -1.6, DAX1 inh-2 -1.1 and hgDAF-12 ag -0.2.
CC(=O)c1nn(-c2cccc(C)c2)cc1C(=O)c1cccc(Br)c1 was read as DAX1 inh-1 0.2, hcDAF12 agonist 1.1, ssDAF12 agonist -0.7, DAX1 inh-2 2.1 and hgDAF-12 ag -0.5.
`Cc1ccc(NC2C(=O)NC(=O)NC2=O)cc1` gave DAX1 inh-1 0.3, hcDAF12 agonist 0.8, ssDAF12 agonist -0.7, DAX1 inh-2 -0.8 and hgDAF-12 ag -2.2.
Screening COc1cccc(CC(NC(C)=O)C(=O)NC2CCN(c3nc(C)cc(C)c3C#N)CC2)c1 (centres undefined) returned DAX1 inh-1 0.0, hcDAF12 agonist -1.3, ssDAF12 agonist -1.0, Wee1 stabilizer 0.5, DAX1 inh-2 -0.2 and hgDAF-12 ag -1.4.
Clc1ccc(-c2nc3c4ccccc4ccn3c2Cc2cccc(Cl)c2)cc1 was read as DAX1 inh-1 0.8, hcDAF12 agonist 5.9*, ssDAF12 agonist 0.9 and hgDAF-12 ag 7.0.
For Cc1ccc(CN2C(=O)CCC2C(=O)NCCCN2CCOCC2)cc1 (centres undefined) the results were DAX1 inh-1 -0.2, hcDAF12 agonist -0.8, ssDAF12 agonist -1.1, Wee1 stabilizer 1.4, DAX1 inh-2 -1.0 and hgDAF-12 ag -1.0.
CCc1ccc2oc(=O)cc(CN3CCN(c4ccc(F)cc4)CC3)c2c1 was read as DAX1 inh-1 0.3, hcDAF12 agonist -0.6, ssDAF12 agonist -1.1, Wee1 stabilizer 10.8*, DAX1 inh-2 -0.2 and hgDAF-12 ag 1.9.
`Cn1c(SC/C=C/c2ccccc2)nnc1-c1cccnc1` gave DAX1 inh-1 -0.3, hcDAF12 agonist -0.9, ssDAF12 agonist -1.8 and hgDAF-12 ag 2.1.
Screening CC(/C=N/NC(=O)c1n[nH]c2c1CCC2)=C\c1ccccc1 returned DAX1 inh-1 3.5, hcDAF12 agonist 3.4, ssDAF12 agonist 0.2, Wee1 stabilizer -0.3, DAX1 inh-2 -0.1 and hgDAF-12 ag 2.4.
Screening COc1cc(N2CCCC2)c(OC)cc1/C=C(/C#N)c1ccc(F)cc1 returned DAX1 inh-1 -0.1, hcDAF12 agonist -1.7, ssDAF12 agonist -1.1, Wee1 stabilizer 2.7, DAX1 inh-2 -0.5 and hgDAF-12 ag -1.1.
COc1ccc(CC(NC(C)=O)C(=O)NC2CCN(c3nc(C)cc(C)c3C#N)CC2)c(OC)c1 (centres undefined) was read as DAX1 inh-1 0.1, hcDAF12 agonist 0.8, ssDAF12 agonist -0.8, Wee1 stabilizer 9.4*, DAX1 inh-2 -0.2 and hgDAF-12 ag -0.6.
Screening C[C@H]1CCCCO[C@@H](CN(C)CC2CC2)[C@@H](C)CN([C@@H](C)CO)C(=O)c2cc(NS(=O)(=O)c3ccccc3)ccc2O1 returned DAX1 inh-1 0.5, hcDAF12 agonist -1.6, ssDAF12 agonist -1.2 and hgDAF-12 ag -3.7.
For CN(C)c1ccc(P(=O)(Nc2cccc(C(F)(F)F)c2)N2CCOCC2)c(NC(=O)c2cccs2)c1 (centres undefined) the results were DAX1 inh-1 -0.1, hcDAF12 agonist 4.4, ssDAF12 agonist 1.4*, Wee1 stabilizer -1.3, DAX1 inh-2 1.4 and hgDAF-12 ag 2.4.
`O=C(Nc1cccc(C(=O)Nc2ccc(F)cc2F)c1)c1ccccc1` gave DAX1 inh-1 -0.5, hcDAF12 agonist -2.8, ssDAF12 agonist -1.3, DAX1 inh-2 7.2* and hgDAF-12 ag -0.5.
COc1ccc(OCCN2CCN(S(=O)(=O)c3ccccc3C(F)(F)F)CC2)cc1 was read as DAX1 inh-1 -3.2, hcDAF12 agonist -1.8, ssDAF12 agonist -2.2, DAX1 inh-2 -0.9 and hgDAF-12 ag -2.3.
CCN1C(=O)CC(c2ccc(OC(C)C)cc2)C1=O (centres undefined) was read as DAX1 inh-1 0.4, hcDAF12 agonist -0.1, ssDAF12 agonist -0.9, DAX1 inh-2 4.5* and hgDAF-12 ag 0.2.
For O=C(Nc1ccc(Cl)cc1)c1ccc(OC2CSC2)cc1 the results were DAX1 inh-1 0.4, hcDAF12 agonist 1.4, ssDAF12 agonist -1.8, Wee1 stabilizer 20.9*, DAX1 inh-2 0.2 and hgDAF-12 ag 0.7.
